Cruzain noTriton: blocks cruzain activity in detergent-free assay. P25779. purified cruzain, Z-FR-AMC fluorescence, no detergent. Potency, µM, without a hit: max response, negative = inhibition, hits mostly inhibitors. hit rate 2.3% among 200,000;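 further: plate controls were enzyme without inhibitor for no effect and buffer without enzyme for full effect; nearly all actives have a fitted effect of over 40% in size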
Target sequence (P25779 123-467 limits assumed): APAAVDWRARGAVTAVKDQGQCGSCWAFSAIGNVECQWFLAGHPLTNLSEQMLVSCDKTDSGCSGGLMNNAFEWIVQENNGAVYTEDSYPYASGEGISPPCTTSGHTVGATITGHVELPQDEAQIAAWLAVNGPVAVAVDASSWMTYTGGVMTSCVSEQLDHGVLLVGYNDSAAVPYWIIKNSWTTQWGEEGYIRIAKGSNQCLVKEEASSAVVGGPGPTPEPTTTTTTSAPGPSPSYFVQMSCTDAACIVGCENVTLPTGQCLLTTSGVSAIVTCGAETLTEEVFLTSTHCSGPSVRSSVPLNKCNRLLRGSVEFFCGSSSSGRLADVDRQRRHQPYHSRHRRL
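Detergent-free condition (0.00005% Triton X-100) in acetate buffer pH 5.5 with DTT. 1.5 nM enzyme and compound were pre-mixed 15 min, then 2 uM Z-FR-AMC substrate added; reaction progress from fluorescence change between first and third reads (60 s).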
Cruzain Triton: blocks cruzain activity in presence of Triton detergent. hit rate 0.43% among 200,000. purified cruzain, Z-FR-AMC fluorescence, 0.01% Triton. Potency, µM, for inactives: max response, negative = inhibition, most hits filed as inhibitors. P25779;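 further: plate controls were neutral wells for no effect and buffer without enzyme for full effect; nearly all actives have a fitted effect of over 40% in size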
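Enzyme 1.5 nM, Z-FR-AMC 2 uM, NaOAc 100 mM pH 5.5, DTT 5 mM, Triton X-100 0.01%; 15 min RT compound preincubation; kinetic ex360/em450, 60 s delta.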
* = called active by the depositor; ? = inconclusive. Shown are actives, neighbours in structure and some others; about 2.5% of the full set was active somewhere. The call rests on the fitted dose curve; in most records, active means well fitted curve in the direction sought with a large enough effect; inconclusive means small, poorly fitted or top-dose-only effect, or another doubt; inactive means no such curve, though single readings can be large; an effect the other way counts as inactive or inconclusive. Potency means the concentration at half of the fitted maximal effect.

SMILES	Cruzain noTriton	Cruzain Triton
COc1ccc2ncc3c(-c4ccc(C)c(C)c4)nn(CC(=O)NC4CCCCC4)c3c2c1	2.4%	-3.5%
Cc1cccc(-n2ncc3c(Nc4ccc(C)c(Cl)c4)ncnc32)c1	14.1%	3.5%
Cc1onc(-c2c(Cl)cccc2Cl)c1C(=O)NC(=S)Nc1sc2c(c1C(N)=O)CCC(C)C2 (stereo unspecified)	3.98µM*	3.5%
O=C(CSc1nnnn1-c1ccc(Cl)cc1)NC(=O)Nc1ccc2c(c1)OCCO2	25.1µM*	-1.7%
O=c1cc(CN2CCN(c3ccccc3F)CC2)c2cc(O)c(-c3ccccc3)cc2o1	7.94µM*	-3.5%
Cc1ccc2c(=O)c(C(=O)c3ccc(F)cc3)cn(CC(=O)NCc3ccccc3)c2n1	2.7%	-0.6%
COc1ccc(C2CC(=O)c3c([nH]c(C(=O)OCc4ccccc4)c3C)C2)cc1OC (stereo unspecified)	5.0%	-2.4%
Cc1ccc(C)c([C@@H]2NC(=O)c3ccccc3N2)c1	-0.1%	5.2%
O=C(c1cc2sccc2n1Cc1ccccc1)N1CCc2ccccc21	?	-3.3%
CCCCC[C@H](O)/C=C/[C@H]1OC(O)C[C@H](O)[C@@H]1C/C=C\CCCC(=O)O (stereo partly specified)	-8.8%	-0.7%
CCNc1ncc2ncc(=O)n(C[C@H]3CCCO3)c2n1	-14.5%	-14.6%
O=C(N/C(=C\c1ccc([N+](=O)[O-])cc1)C(=O)N1CCCCC1)c1ccccc1Br	-15.1%	-8.4%
CC(=O)Nc1ccc(-c2cc(-c3ccc(NC(C)=O)cc3)nc(-c3ccccc3)n2)cc1	15.8µM*	-4.5%
Oc1ccccc1C(Sc1nc2ccccc2s1)Sc1nc2ccccc2s1	-1.0%	-5.0%
O=C(Nc1cccc(-c2nc3ccccc3o2)c1)c1ccc(-c2ccc(Br)cc2)o1	?	-1.9%
COc1ccc(S(=O)(=O)NCCc2sc(-c3ccccc3)nc2C)cc1F	-16.3%	-6.5%
COC(=O)N[C@@H](c1cccc(F)c1)C(C(C)=O)C(=O)OC (stereo partly specified)	-5.7%	2.6%
COc1ccc(N2CSC3=C(C#N)C(c4cc(OC)ccc4OC)CC(=O)N3C2)c(OC)c1 (stereo unspecified)	3.0%	-9.8%
O=C(CSc1nnc(-c2ccco2)o1)c1ccc(F)c(F)c1	-2.7%	3.7%
O=C(NNC(=O)c1sc2cccc(Cl)c2c1Cl)Nc1ccccc1	10µM*	2.1%
CC1CCC(NC(=O)c2ccc(CS(=O)(=O)c3ccc(Cl)cc3)o2)CC1 (stereo unspecified)	13.3%	-5.5%
O=C(O)c1sc2cc(C(F)(F)F)cnc2c1-c1ccccc1	15.8µM*	?
Cc1ccc(NC(=O)CN2C(=O)c3ccccc3Sc3ncccc32)c(C)c1	?	-3.8%
Cc1ccc(Cl)cc1Nc1nc(-c2sc(NC(=O)c3ccco3)nc2C)cs1	25.1µM*	-3.5%
O=C(Cn1nc(-c2ccccc2)c2cnc3ccc(F)cc3c21)NC1CCCC1	-3.2%	-1.6%
SMILES	Cruzain noTriton	Cruzain Triton
CCOC(=O)c1c(NC(=O)C2CCCN(S(=O)(=O)c3ccc(C)cc3)C2)sc2c1CCCC2 (stereo unspecified)	15.8µM*	0.3%
COc1ccc2[nH]c(=O)c(CN(Cc3cccs3)Cc3nnnn3Cc3ccccc3)cc2c1	3.3%	-0.7%
NC(=O)c1c(N)sc2c1CCCC2	20µM*	-21.9%
Cc1c(/C=C(\C#N)C(=O)Nc2cccc(Cl)c2)c2ccccc2n1Cc1ccccc1Cl	1.58µM*	-0.9%
CCCN(CCC)CCNC(=O)c1cc2c(=O)n(C)c3ccccc3c2n1C	?	15.8µM*
COc1ccc2c(Sc3ccc(C)cc3)c(C(=O)NCCc3ccccc3)[nH]c2c1	15.8µM*	-3.0%
Cc1ccc(C(=O)CSc2nc3cc(S(=O)(=O)N4CCOCC4)ccc3o2)cc1	11.9%	1.2%
CCNc1sc(C(=O)c2cccs2)c(N)c1C#N	-10.1%	1.1%
Cc1ccc(C)c(NC(=O)CSc2nnc(-c3ccccc3)o2)c1	-4.0%	0.3%
Cc1ccc(S(=O)(=O)/C(=C/Cl)NC(=O)c2ccccc2)cc1	25.1µM*	22.4µM*
COc1ccccc1NC(=O)c1sc2ncn(Cc3ccc(C)cc3)c(=O)c2c1C	-9.2%	6.5%
Cc1cccc2cc(C#N)c(SCC(=O)NCc3cccs3)nc12	6.31µM*	-2.5%
CC1=C(SCCC#N)S/C(=C2\SC(C)=C(SCCC#N)S2)S1	25.1µM*	-13.2%
COc1ccc2[nH]c(=O)c(CN(CCO)S(=O)(=O)c3c(C)ccc4nsnc34)cc2c1	-4.4%	-4.0%
COc1cccc(-c2nnc3sc(CN4CCCCC4)cn23)c1	-3.9%	1.6%
CCN(CC)CCSc1nnc2c3cc(F)ccc3n(C)c2n1	12.6µM*	15.8µM*
CSCCC(NC(=O)c1ccccc1)C(=O)OCC(=O)Nc1ccc(C)c(Cl)c1 (stereo unspecified)	-14.3%	14.1µM*
COc1ccc(-c2cn3nc(N4CCCC(C(=O)NCc5ccc(Cl)cc5)C4)sc3n2)cc1 (stereo unspecified)	-1.8%	14.1µM*
N#CC1(O)CCCCC1	2.6%	-1.5%
O=C(Nc1ccccc1)c1ccc(OC(=O)c2cc3ccccc3o2)cc1	12.6µM*	8.0%
CCCn1c(C)cc(C(=O)CSc2nc3ccccc3c(=O)n2Cc2ccco2)c1C	-21.2%	-4.4%
O=C(CSc1nc(-c2cccs2)nc2cc(=O)[nH]n12)Nc1cccc(C(F)(F)F)c1	?	-6.9%
O=c1[nH]c(SCc2nc3c(cnn3-c3ccccc3)c(=O)[nH]2)nc2ccccc12	0.0%	9.0%
Cc1cc(C)cc(OCC(=O)N2CCC(c3nc4ccccc4o3)CC2)c1	23.1%	-6.1%
Cc1ccc(C(=O)NC(=C(Cl)Cl)S(=O)(=O)c2ccc(C)cc2)cc1	11.1%	-2.3%
SMILES	Cruzain noTriton	Cruzain Triton
CCCN1CCN(CCCNC(=O)c2cc3c(s2)-c2c(C)cccc2OC3)CC1	?	17.8µM*
Cc1cc2oc(=O)cc(CN3CCN(C/C=C/c4ccccc4)CC3)c2cc1O	-20.8%	-0.8%
Cc1ccc(Sc2ccc(N3CCCC(C(=O)Nc4ccc(F)c(Cl)c4)C3)nn2)cc1 (stereo unspecified)	-26.5%	-4.6%
COc1ccc(NC(=O)c2cc(-c3ccccc3OC)on2)cc1	-10.1%	-5.5%
CCC1=C2CC[C@H]3C(=O)N(CC(=O)OC)C(=O)[C@H]3[C@H]2[C@@]2(C)C(=O)N(Cc3ccccc3)C(=O)N2C1=O	-5.1%	6.6%
O=C1CCC[C@@H]2CC(NCc3ccc(Cl)c(Cl)c3)C[C@@H]3CCN1[C@H]23 (stereo partly specified)	-0.6%	0.6%
CC(=O)Nc1ccc(C(=O)OCC(=O)c2ccc(C)c([N+](=O)[O-])c2)cc1	6.9%	-3.9%
CCOC(=O)c1ccccc1NC(=O)c1cc2c(s1)-c1c(C)cccc1OC2	10.4%	3.4%
O=C(c1cccc(C(=O)N2CCN(c3ncccn3)CC2)c1)N1CCN(c2ncccn2)CC1	-6.6%	5.7%
CCOc1ccc(CNC(=O)CCCn2nc(C)c3sc4ccccc4c3c2=O)cc1	20µM*	-7.1%
COc1ccc(CCNC(=O)c2cc3c(s2)-c2ccccc2OC3)cc1OC	?	-25.4%
Cn1c(N)c(N2CCCCC2)c(=O)n(CC(=O)Nc2ccc(Cl)c(Cl)c2)c1=O	-4.0%	-0.9%
CC1=C(O)C(=O)C=C2C1=CC=C1[C@]2(C)CC[C@@]2(C)C3C[C@](C)(C(=O)O)CC[C@@]3(C)CC[C@@]12C (stereo partly specified)	-2.5%	-9.9%
Clc1ccccc1CNCCCSc1nnnn1-c1ccccc1	-7.6%	-1.2%
COc1ccc2c(c1)O[C@@H](c1ccc3c(c1)OCO3)[C@H](O)C2=O	-12.6%	1.0%
COc1ccc(N2CCN(c3oc(-c4ccccc4C)nc3S(=O)(=O)c3ccccc3)CC2)cc1	12.6µM*	-4.3%
CCOC(=O)c1ccc(NC(=O)c2ccc3c(c2)NC(=O)c2ccccc2S3)cc1	5.8%	-0.9%
Cc1sc(NC(=S)NC(=O)CCc2ccccc2)c(C(N)=O)c1C	3.98µM*	-0.1%

Screening results from PubChem BioAssay.
